# Assay results published in PubChem BioAssay (NCATS).
# Calls of active or inactive are those of the source. Unless noted, calls follow the shape of the full dose curve.
# Key:
# [1] = target: Estrogen receptor (Homo sapiens) (UniProt P03372); test: qHTS assay for small molecule antagonists of estrogen receptor alpha signaling (AID 588513; active = well fitted curve in the direction sought with a large enough effect in the signal ratio, with a control signal flat, not every such curve was filed as active; inconclusive = small, poorly fitted or top-dose-only effect, or effect the other way, or a change in a side signal; inactive = no such curve, though single readings can be large or run the other way; the % refers to the signal ratio; also: potency is read from the fitted curve at half-maximal effect)
# Method in brief: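 ER-alpha-UAS-bla GripTite HEK 293 cells in medium with 2% charcoal/dextran-treated FBS were preincubated 4 h at 37 C, dosed with compound (1:2 titration), stimulated with 0.5nM 17-beta-estradiol for 18 h, then read by CCF4 beta-lactamase fluorescence.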
# [2] = qHTS assay for small molecule activators of the nuclear factor-kappa B (NF-kB) signaling pathway (AID 651749; active = well fitted activation curve with a large enough effect in the signal ratio; inconclusive = small, poorly fitted or top-dose-only effect, or a change in a side signal; the % refers to the signal ratio; also: series mostly up to about 77 µM; % of control where 0% means no effect); details: NF-kB-bla ME-180 cells, beta-lactamase FRET ratio, 16 h; activation: stronger effect = higher value
# Method in brief: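 FRET-based beta-lactamase detection in ME-180 cells reports NF-kB response-element-driven transcription following overnight (16 hr) compound treatment.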
# [3] = target: Cytochrome P450 3A4 (Homo sapiens) (UniProt P08684); test: qHTS Assay for Activators of Cytochrome P450 3A4 (AID 885; active = well fitted curve in the direction sought with a large enough effect; inconclusive = small, poorly fitted or top-dose-only effect, or another doubt; inactive = no such curve, though single readings can be large; an effect the other way counts as inactive or inconclusive; also: nearly all actives have a fitted effect of over 65% in size)
# Method in brief: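 Using 20nM recombinant human CYP3A4 in potassium phosphate (200mM), substrate Luciferin-PPXE at 25uM, luminescent luciferin detection followed a 60-min RT NADPH reaction; data scaled to 57 uM ketoconazole.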
# [4] = Cell Viability - LYMP2-001 (AID 921; active = well fitted curve in the direction sought with a large enough effect; inconclusive = small, poorly fitted or top-dose-only effect, or another doubt; inactive = no such curve, though single readings can be large; an effect the other way counts as inactive or inconclusive; also: potency is read from the fitted curve at half-maximal effect; nearly all actives have a fitted effect of over 70% in size)
# Method in brief: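 Human lymphoblastoid cells (Coriell), 2500 per well, were preincubated 5 hr at 37 C, then exposed to compounds in complete medium for 24 hr at 37 C. Cellular ATP was read by CellTiter-Glo luminescence; AC50 from Hill fits of concentration-response data.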
# [5] = MultiTox-Fluor Cytotoxicity Assay - LYMP1-001 - Dead Cells (AID 946; active = well fitted curve in the direction sought with a large enough effect; inconclusive = small, poorly fitted or top-dose-only effect, or another doubt; inactive = no such curve, though single readings can be large; an effect the other way counts as inactive or inconclusive; also: potency is read from the fitted curve at half-maximal effect)
# Method in brief: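 In this qHTS, 15 uM tetraoctylammonium bromide defined 100% and DMSO defined basal activity. Lymphoblastoid cells (LYMP1-001, 2500 per well) received compound for 16 hr at 37 C before a fluorogenic dead-cell substrate readout at 485/520 nm.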
# [6] = MultiTox-Fluor Cytotoxicity Assay - LYMP1-001 - Live Cells (AID 947; active = well fitted curve in the direction sought with a large enough effect; inconclusive = small, poorly fitted or top-dose-only effect, or another doubt; inactive = no such curve, though single readings can be large; an effect the other way counts as inactive or inconclusive; also: potency is read from the fitted curve at half-maximal effect)
# [7] = MultiTox-Fluor Cytotoxicity Assay - LYMP1-002 - Dead Cells (AID 960; active = well fitted curve in the direction sought with a large enough effect; inconclusive = small, poorly fitted or top-dose-only effect, or another doubt; inactive = no such curve, though single readings can be large; an effect the other way counts as inactive or inconclusive; also: potency is read from the fitted curve at half-maximal effect; nearly all actives have a fitted effect of over 60% in size)
# Method in brief: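 Concentration-dependent increases in membrane-leaked protease activity are quantified in LYMP1-002 cells after 16 hr treatment; values are normalized against DMSO and tetraoctylammonium bromide (15 uM) controls and AC50 derived by Hill modeling.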
# [8] = MultiTox-Fluor Cytotoxicity Assay - LYMP1-003 - Dead Cells (AID 961; active = well fitted curve in the direction sought with a large enough effect; inconclusive = small, poorly fitted or top-dose-only effect, or another doubt; inactive = no such curve, though single readings can be large; an effect the other way counts as inactive or inconclusive; also: potency is read from the fitted curve at half-maximal effect; nearly all actives have a fitted effect of over 70% in size)
# Method in brief: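 Acute toxicity is scored as increased dead-cell protease activity in human lymphoblastoid LYMP1-003 cells after 16 h compound exposure in complete culture medium. Activity is normalized to DMSO basal and 15 uM tetraoctylammonium bromide as full response.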
# [9] = target: Bile acid receptor (Homo sapiens) (UniProt Q96RI1); test: qHTS assay for small molecule agonists of farnesoid X receptor signaling (AID 588527); details: HEK293T FXR-UAS-bla, beta-lactamase ratio, 16 h; activation: stronger effect = higher value;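 also: series mostly up to about 77 µM; 0% = vehicle basal and 100% = reference agonist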
# Method in brief: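 Quantitative HTS used FXR-UAS-bla HEK293T cells with 16 h compound incubation at 37 C. EC50 values came from concentration-response curves normalized to chenodeoxycholic acid.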
# [10] = qHTS assay for small molecule agonists of the antioxidant response element (ARE) signaling pathway (AID 651741; active = well fitted activation curve with a large enough effect in the signal ratio; inconclusive = small, poorly fitted or top-dose-only effect, or effect the other way, or a change in a side signal; the % refers to the signal ratio; also: potency is read from the fitted curve at half-maximal effect; as to activation: % of control where 0% means no effect)
# Method in brief: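 Agonist activity is measured as ARE-driven beta-lactamase expression in a stable HepG2 reporter line, using 16 h compound treatment at 37 C and a FRET substrate fluorescence readout after 2 h.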
# [11] = target: Nuclear receptor ROR-gamma (Homo sapiens) (UniProt P51449); test: qHTS assay for small molecule antagonists of the retinoid-related orphan receptor gamma (ROR-gamma) signaling pathway (AID 651802; active = well fitted curve in the direction sought with a large enough effect; inconclusive = small, poorly fitted or top-dose-only effect, or another doubt; inactive = no such curve, though single readings can be large; an effect the other way counts as inactive or inconclusive; also: potency is read from the fitted curve at half-maximal effect; nearly all actives have a fitted effect of over 60% in size)
# Method in brief: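 Doxycycline-induced reporter activity in engineered CHO cells (TET-inducible ROR, RORE-LUC) was measured by luminescence after 16hr compound exposure at 37C.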
# [12] = target: Glucocorticoid receptor (Homo sapiens) (UniProt P04150); test: qHTS assay for small molecule antagonists of glucocorticoid receptor signaling (AID 588533; active = well fitted inhibition curve with a large enough effect in the signal ratio, with a control signal flat, not every such curve was filed as active; inconclusive = small, poorly fitted or top-dose-only effect, or effect the other way, or a change in a side signal; the % refers to the signal ratio;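 also: cells stimulated with 2 nM dexamethasone as agonist; % is scaled to controls: 0 for no effect and ±100 for the full control effect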)
# Method in brief: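 Antagonist-mode qHTS: compound titrations added to GRE-bla HeLa cells, then dexamethasone 2 nM final; 18 h, 37 C. CCF4 FRET fluorescence normalized to dexamethasone and DMSO; IC50 from Hill fit.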
# [13] = qHTS assay for small molecule agonists of retinoid X receptor alpha signaling (AID 588544); details: HEK293T RXRa-UAS-bla, beta-lactamase reporter, 18 h; 530 nm emission
# [14] = target: Thyroid hormone receptor beta (Homo sapiens) (UniProt P10828); test: qHTS assay for small molecule antagonists of thyroid hormone receptor beta signaling (AID 588547; active = well fitted inhibition curve with a large enough effect in the signal ratio, with a control signal flat, not every such curve was filed as active; inconclusive = small, poorly fitted or top-dose-only effect, or effect the other way, or a change in a side signal; the % refers to the signal ratio;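 also: cells stimulated with 0.4 nM T3 agonist during compound exposure; series mostly up to about 77 µM; % is scaled to controls: 0 for no effect and ±100 for the full control effect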); details: TR-UAS-bla HEK293, beta-lactamase ratio, antagonist mode, 18 h
# Method in brief: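 Inhibition of T3-driven (0.4nM final) beta-lactamase reporter activity was measured over 0.59 nM to 92 uM compound after 18 h at 37 C. The cells were GripTite HEK293 TR-UAS-bla in charcoal/dextran-stripped serum, with CCF4 ratio read-out and IC50 from Hill fits.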
# [15] = qHTS assay for small molecule activators of the human pregnane X receptor (PXR) signaling pathway (AID 720659; call rule not given here; also: 0% is about no effect)
# [16] = target: Bile acid receptor (Homo sapiens) (UniProt Q96RI1); test: qHTS assay for small molecule antagonists of farnesoid X receptor signaling (AID 588526); also: % is scaled to controls: 0 for no effect and ±100 for the full control effect
# Method in brief: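 Beta-lactamase reporter antagonist mode: HEK293T FXR-UAS-bla cells, titrated compound, CDCA stimulation, 16 h 37 C, CCF4 dye 2 h RT. Data normalized to CDCA 50 uM and DMSO; Hill-fit IC50.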
# [17] = target: Estrogen receptor (Homo sapiens) (UniProt P03372); test: qHTS assay for small molecule agonists of estrogen receptor alpha signaling (AID 588514);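 also: 0% = vehicle only and 100% = reference agonist; nearly all actives have a fitted effect of over 70% in size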
# Method in brief: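 Fluorescence from CCF4 cleavage reports ER-alpha-driven beta-lactamase expression in HEK 293 cells treated 18 hrs at 37 C. Data normalized to 17-beta-estradiol (20 nM) and DMSO, fitted to Hill equation.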
# [18] = target: Androgen receptor (Homo sapiens) (UniProt P10275); test: qHTS assay for small molecule agonists of androgen receptor signaling (AID 588515; active = well fitted curve in the direction sought with a large enough effect in the signal ratio, with a control signal flat; inconclusive = small, poorly fitted or top-dose-only effect, or effect the other way, or a change in a side signal; inactive = no such curve, though single readings can be large or run the other way; the % refers to the signal ratio; also: % is scaled to controls: 0 for no effect and ±100 for the full control effect); details: AR-UAS-bla HEK293, beta-lactamase ratio, agonist 16 h; stronger effect = higher value
# Method in brief: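 Stimulation of an AR-responsive β-lactamase reporter in GripTite HEK293 cells was measured after 16 h compound exposure at 37 °C, via CCF4 fluorescence after 2 h RT. EC50 from Hill fits, normalized to R1881 at 30 nM.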
# [19] = target: Androgen receptor (Homo sapiens) (UniProt P10275); test: qHTS assay for small molecule antagonists of androgen receptor signaling (AID 588516; active = well fitted curve in the direction sought with a large enough effect in the signal ratio, with a control signal flat, not every such curve was filed as active; inconclusive = small, poorly fitted or top-dose-only effect, or effect the other way, or a change in a side signal; inactive = no such curve, though single readings can be large or run the other way; the % refers to the signal ratio; also: % is scaled to controls: 0 for no effect and ±100 for the full control effect)
# Method in brief: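 AR-UAS-bla-GripTite HEK 293 cells (2000/well, 5 h at 37 C) received compound titrations, then R1881 at 10 nM final; after 16 h at 37 C, CCF4 dye 2 h RT, beta-lactamase fluorescence read; IC50 from Hill fits.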
# Chain of Estrogen receptor (Homo sapiens) (P03372 whole entry, looked up): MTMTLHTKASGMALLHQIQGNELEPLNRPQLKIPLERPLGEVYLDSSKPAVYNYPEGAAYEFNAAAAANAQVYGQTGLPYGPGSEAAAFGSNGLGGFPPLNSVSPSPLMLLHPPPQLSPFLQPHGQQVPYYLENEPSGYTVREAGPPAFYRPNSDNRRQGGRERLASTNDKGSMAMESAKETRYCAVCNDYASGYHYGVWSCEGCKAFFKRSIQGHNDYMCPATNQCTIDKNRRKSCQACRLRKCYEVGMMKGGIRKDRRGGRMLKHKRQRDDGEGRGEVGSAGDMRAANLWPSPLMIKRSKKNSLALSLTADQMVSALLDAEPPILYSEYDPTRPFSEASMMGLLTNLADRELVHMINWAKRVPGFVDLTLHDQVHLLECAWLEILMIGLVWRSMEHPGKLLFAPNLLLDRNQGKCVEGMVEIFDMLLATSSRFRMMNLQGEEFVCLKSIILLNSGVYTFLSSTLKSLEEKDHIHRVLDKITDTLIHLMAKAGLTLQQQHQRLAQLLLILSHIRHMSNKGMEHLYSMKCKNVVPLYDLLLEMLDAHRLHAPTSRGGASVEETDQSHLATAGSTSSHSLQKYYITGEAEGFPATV
# Chain of Bile acid receptor (Homo sapiens) (Q96RI1 whole entry, looked up): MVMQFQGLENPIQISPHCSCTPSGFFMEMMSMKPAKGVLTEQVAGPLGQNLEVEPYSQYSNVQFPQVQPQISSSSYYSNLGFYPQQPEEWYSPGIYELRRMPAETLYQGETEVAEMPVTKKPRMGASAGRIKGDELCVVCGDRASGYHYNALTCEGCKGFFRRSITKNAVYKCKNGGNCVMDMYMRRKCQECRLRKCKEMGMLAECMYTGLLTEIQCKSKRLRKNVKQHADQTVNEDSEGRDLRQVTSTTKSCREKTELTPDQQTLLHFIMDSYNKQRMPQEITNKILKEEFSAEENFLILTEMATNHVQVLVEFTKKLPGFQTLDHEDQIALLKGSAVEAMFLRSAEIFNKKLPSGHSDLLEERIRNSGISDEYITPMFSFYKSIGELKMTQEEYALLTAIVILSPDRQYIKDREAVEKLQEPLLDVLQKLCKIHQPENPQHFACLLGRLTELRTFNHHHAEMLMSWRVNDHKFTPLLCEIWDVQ
# Chain of Thyroid hormone receptor beta (Homo sapiens) (P10828 whole entry, looked up): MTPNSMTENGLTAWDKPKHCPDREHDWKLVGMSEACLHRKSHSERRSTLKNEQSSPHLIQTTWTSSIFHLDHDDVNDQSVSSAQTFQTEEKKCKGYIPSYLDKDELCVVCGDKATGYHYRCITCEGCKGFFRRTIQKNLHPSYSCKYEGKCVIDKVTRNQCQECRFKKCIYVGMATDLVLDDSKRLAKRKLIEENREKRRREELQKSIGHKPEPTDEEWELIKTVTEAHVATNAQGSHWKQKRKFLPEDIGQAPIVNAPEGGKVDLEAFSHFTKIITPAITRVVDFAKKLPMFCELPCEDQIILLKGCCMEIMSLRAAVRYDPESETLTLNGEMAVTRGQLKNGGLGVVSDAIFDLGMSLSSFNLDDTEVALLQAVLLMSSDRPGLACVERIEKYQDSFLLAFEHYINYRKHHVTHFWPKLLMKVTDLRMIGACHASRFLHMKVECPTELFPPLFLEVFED
# Chain of Glucocorticoid receptor (Homo sapiens) (P04150 whole entry, looked up): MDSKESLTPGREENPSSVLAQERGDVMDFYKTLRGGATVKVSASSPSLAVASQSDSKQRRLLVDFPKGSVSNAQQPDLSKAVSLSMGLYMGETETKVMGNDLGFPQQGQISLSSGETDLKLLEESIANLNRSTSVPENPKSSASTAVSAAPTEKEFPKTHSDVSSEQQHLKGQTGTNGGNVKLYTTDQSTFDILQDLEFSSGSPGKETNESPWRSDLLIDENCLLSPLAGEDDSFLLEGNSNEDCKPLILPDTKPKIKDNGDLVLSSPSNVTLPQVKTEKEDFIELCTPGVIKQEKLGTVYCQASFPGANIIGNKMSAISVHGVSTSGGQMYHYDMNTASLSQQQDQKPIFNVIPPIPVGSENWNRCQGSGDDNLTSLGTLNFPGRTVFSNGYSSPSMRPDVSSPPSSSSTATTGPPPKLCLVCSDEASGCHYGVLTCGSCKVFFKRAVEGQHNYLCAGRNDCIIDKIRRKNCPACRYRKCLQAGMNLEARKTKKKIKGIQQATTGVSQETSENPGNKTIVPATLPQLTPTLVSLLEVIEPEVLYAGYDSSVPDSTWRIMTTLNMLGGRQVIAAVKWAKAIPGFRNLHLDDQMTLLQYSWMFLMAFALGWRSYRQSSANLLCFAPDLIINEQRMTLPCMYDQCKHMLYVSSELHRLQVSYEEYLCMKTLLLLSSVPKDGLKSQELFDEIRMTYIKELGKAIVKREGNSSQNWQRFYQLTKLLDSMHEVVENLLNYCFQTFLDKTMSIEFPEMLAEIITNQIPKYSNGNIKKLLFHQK
# Chain of Androgen receptor (Homo sapiens) (P10275 whole entry, looked up): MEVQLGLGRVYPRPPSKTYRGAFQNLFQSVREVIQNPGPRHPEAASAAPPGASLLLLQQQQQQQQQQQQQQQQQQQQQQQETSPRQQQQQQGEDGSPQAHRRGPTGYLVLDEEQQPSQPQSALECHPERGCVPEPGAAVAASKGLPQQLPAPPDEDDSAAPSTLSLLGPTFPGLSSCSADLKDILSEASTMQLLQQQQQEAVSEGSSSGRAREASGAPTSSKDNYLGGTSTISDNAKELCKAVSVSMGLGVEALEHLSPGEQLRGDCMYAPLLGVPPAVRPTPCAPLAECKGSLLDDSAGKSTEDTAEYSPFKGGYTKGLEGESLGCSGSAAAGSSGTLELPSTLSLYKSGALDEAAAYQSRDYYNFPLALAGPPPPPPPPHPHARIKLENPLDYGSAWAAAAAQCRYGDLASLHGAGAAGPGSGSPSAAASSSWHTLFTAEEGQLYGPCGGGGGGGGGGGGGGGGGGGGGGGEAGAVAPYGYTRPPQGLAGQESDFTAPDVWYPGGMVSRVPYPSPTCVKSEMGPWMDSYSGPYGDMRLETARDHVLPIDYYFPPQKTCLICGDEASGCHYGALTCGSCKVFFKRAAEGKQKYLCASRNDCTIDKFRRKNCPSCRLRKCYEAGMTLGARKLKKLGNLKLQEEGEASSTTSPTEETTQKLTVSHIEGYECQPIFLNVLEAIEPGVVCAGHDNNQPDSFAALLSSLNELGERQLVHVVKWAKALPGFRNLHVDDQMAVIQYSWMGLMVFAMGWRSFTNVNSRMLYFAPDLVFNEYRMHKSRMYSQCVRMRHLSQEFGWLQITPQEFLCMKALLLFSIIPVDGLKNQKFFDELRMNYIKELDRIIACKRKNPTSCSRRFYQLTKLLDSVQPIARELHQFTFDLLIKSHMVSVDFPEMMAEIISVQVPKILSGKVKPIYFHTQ
# Chain of Cytochrome P450 3A4 (Homo sapiens) (P08684 whole entry, looked up): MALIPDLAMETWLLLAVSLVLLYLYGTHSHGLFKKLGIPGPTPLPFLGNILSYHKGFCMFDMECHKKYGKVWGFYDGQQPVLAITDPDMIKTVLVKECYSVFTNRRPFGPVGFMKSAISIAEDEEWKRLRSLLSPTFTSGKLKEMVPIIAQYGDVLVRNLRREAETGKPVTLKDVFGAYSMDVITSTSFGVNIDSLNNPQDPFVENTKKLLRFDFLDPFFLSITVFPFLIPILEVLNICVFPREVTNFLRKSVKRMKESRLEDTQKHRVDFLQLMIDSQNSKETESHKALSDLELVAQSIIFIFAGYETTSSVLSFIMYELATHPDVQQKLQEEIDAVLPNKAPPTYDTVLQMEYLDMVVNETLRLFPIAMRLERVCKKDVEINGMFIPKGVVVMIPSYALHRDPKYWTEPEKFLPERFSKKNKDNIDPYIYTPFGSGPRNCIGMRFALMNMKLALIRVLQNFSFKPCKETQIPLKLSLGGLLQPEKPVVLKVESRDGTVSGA
# Chain of Nuclear receptor ROR-gamma (Homo sapiens) (P51449 whole entry, looked up): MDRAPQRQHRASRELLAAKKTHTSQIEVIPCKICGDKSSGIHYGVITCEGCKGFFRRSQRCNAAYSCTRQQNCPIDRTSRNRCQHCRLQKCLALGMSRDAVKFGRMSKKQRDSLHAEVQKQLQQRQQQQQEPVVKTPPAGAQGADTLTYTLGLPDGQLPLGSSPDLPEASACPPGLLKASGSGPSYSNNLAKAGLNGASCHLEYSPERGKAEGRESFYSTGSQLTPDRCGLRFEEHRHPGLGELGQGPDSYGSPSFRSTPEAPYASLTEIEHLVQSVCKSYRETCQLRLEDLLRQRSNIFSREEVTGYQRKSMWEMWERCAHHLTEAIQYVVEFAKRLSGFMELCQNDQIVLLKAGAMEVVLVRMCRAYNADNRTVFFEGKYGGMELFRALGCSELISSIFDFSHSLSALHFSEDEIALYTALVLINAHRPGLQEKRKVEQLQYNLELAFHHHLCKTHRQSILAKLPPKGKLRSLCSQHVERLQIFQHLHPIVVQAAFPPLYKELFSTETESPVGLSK
structure (smiles),measurement,setting,value
CCOP(=S)(OCC)Oc1nc(Cl)n(C(C)C)n1,Potency,[1],inactive
same,activation,[2],1.85% (inactive)
O=Nc1ccc(Nc2ccccc2)cc1,Potency,[3],inactive
same,Potency,[4],2.51 µM (active)
same,Potency,[5],5.01 µM (active)
same,Potency,[6],7.94 µM (active)
same,Potency,[7],3.98 µM (active)
same,Potency,[8],5.01 µM (active)
same,Potency,[1],12.6 µM [inconclusive] (active)
same,activation,[9],15.6% (inactive)
same,Potency,[10],54.5 µM (active)
same,Potency,[11],7.5 µM (active)
Nc1cnn(-c2ccccc2)c(=O)c1Cl,Potency,[1],inactive
same,Potency,[12],inactive
same,max response,[13],-6.12%
same,activity change % (negative = inhibition),[14],-13.7% (inactive)
same,outcome,[15],inactive
CCNC(=O)NC(=O)/C(C#N)=N/OC,Potency,[1],inactive
same,Potency,[16],inactive
same,activation,[9],-0.507% (inactive)
same,max response,[13],5.29%
same,activity change % (negative = inhibition),[14],5.55% (inactive)
same,Potency,[10],61.1 µM (active)
CC(C)(C)OOC(C)(C)c1ccc(C(C)(C)OOC(C)(C)C)cc1,Potency,[17],inactive
same,activation,[18],4.74% (inactive)
same,Potency,[19],inactive
same,Potency,[16],inactive
same,activation,[9],3.45% (inactive)
same,max response,[13],-9.77%
same,activity change % (negative = inhibition),[14],10.7% (inactive)
same,Potency,[10],inactive
same,activation,[2],0.854% (inactive)
CCOC(=O)C(Cl)Cc1cc(-n2nc(C)n(C(F)F)c2=O)c(F)cc1Cl (centres undefined),Potency,[17],inactive
same,Potency,[16],inactive
same,activation,[9],1.1% (inactive)
same,Potency,[12],inactive
same,activity change % (negative = inhibition),[14],18.6% (inactive)
same,Potency,[10],54.5 µM (active)
same,activation,[2],-0.796% (inactive)
same,outcome,[15],inactive
COC[C@H](C)N(C(=O)CCl)c1c(C)csc1C,Potency,[17],inactive
same,Potency,[16],inactive
same,activation,[9],-0.72% (inactive)
same,Potency,[12],inactive
same,activity change % (negative = inhibition),[14],-22.8% (inactive)
same,Potency,[10],19.3 µM (active)
same,activation,[2],-0.69% (inactive)
CC1=C(C(=O)Nc2ccccc2)SCCO1,Potency,[17],inactive
same,activation,[18],-8.15% (inactive)
same,Potency,[19],inactive
same,Potency,[16],inactive
same,activation,[9],-5.36% (inactive)
same,Potency,[12],inactive
same,max response,[13],-2.97%
same,activity change % (negative = inhibition),[14],3.71% (inactive)
same,Potency,[10],inactive
Nc1cccc(Cl)c1Cl,Potency,[17],inactive
same,Potency,[19],inactive
same,Potency,[16],inactive
same,activation,[9],2.15% (inactive)
same,Potency,[12],inactive
same,max response,[13],-11.4%
same,outcome,[15],inactive
[Ga]#[As],Potency,[17],inactive
same,activation,[18],2.63% (inactive)
same,Potency,[19],inactive
same,Potency,[16],inactive
same,Potency,[12],inactive
same,max response,[13],-5.43%
same,activation,[2],-0.5% (inactive)
same,outcome,[15],inactive
CCOP(=S)(OCC)SCCl,Potency,[17],inactive
same,activation,[18],5.88% (inactive)
same,Potency,[19],inactive
same,Potency,[16],inactive
same,Potency,[12],inactive
same,activity change % (negative = inhibition),[14],-1.44% (inactive)
same,Potency,[10],inactive
same,activation,[2],-1.72% (inactive)
same,outcome,[15],inactive
CCOP(=O)(OCC)OC(Cl)C(Cl)(Cl)Cl (centres undefined),Potency,[17],inactive
same,activation,[18],-3.01% (inactive)
same,Potency,[16],inactive
same,activation,[9],4.93% (inactive)
same,Potency,[12],inactive
same,max response,[13],-5.65%
same,activity change % (negative = inhibition),[14],-2.35% (inactive)
same,activation,[2],1.4% (inactive)
same,outcome,[15],inactive
CCOP(N)(=O)Oc1ccc(SC)c(C)c1 (centres undefined),Potency,[17],inactive
same,activation,[18],-2.98% (inactive)
same,Potency,[19],inactive
same,Potency,[16],inactive
same,activation,[9],3.26% (inactive)
same,Potency,[12],inactive
same,max response,[13],-16.6%
same,activity change % (negative = inhibition),[14],-15.7% (inactive)
same,Potency,[10],inactive
CC(C)=CC1[C@H](C(=O)OCc2cccc(Oc3ccccc3)c2)C1(C)C (some centres undefined),Potency,[17],inactive
same,Potency,[16],inactive
same,activation,[9],-3.66% (inactive)
same,Potency,[12],inactive
same,max response,[13],-6.27%
same,activity change % (negative = inhibition),[14],2.1% (inactive)
CC(C)Oc1cc(-n2nc(C(C)(C)C)oc2=O)c(Cl)cc1Cl,Potency,[17],inactive
same,activation,[18],-15% (inactive)
same,activation,[9],1.08% (inactive)
same,Potency,[12],inactive
same,Potency,[10],61.1 µM (active)
same,activation,[2],1.16% (inactive)
CCOP(=O)(OCC)Oc1ccc2c(C)c(Cl)c(=O)oc2c1,Potency,[17],inactive
same,activation,[18],-0.972% (inactive)
same,Potency,[19],inactive
same,Potency,[16],inactive
same,activation,[9],2.16% (inactive)
same,Potency,[12],inactive
same,max response,[13],2.41%
same,activity change % (negative = inhibition),[14],-0.271% (inactive)
same,activation,[2],0.977% (inactive)
O=[N+]([O-])Nc1nccn1Cc1ccc(Cl)nc1,Potency,[17],inactive
same,activation,[18],20.9% (inactive)
same,Potency,[19],inactive
same,Potency,[16],inactive
same,Potency,[12],inactive
same,max response,[13],-15.2%
same,activity change % (negative = inhibition),[14],-3.59% (inactive)
same,activation,[2],-1.97% (inactive)
same,outcome,[15],inactive
CCNc1nc(Cl)nc(NC(C)(C)C)n1,Potency,[17],inactive
same,activation,[18],-15.6% (inactive)
same,Potency,[19],inactive
same,Potency,[16],inactive
same,activation,[9],0.616% (inactive)
same,Potency,[12],inactive
same,activation,[2],-1.02% (inactive)
CCOP(=O)(OCC)SCSP(=S)(OCC)OCC,Potency,[17],inactive
same,activation,[18],-6.59% (inactive)
same,Potency,[19],inactive
same,Potency,[16],inactive
same,activation,[9],10.4% (inactive)
same,Potency,[12],inactive
same,activity change % (negative = inhibition),[14],-5.46% (inactive)
same,activation,[2],1.64% (inactive)
CC(C)CCCCCCOC(=O)c1ccccc1C(=O)OCCCCCCC(C)C,Potency,[17],inactive
same,activation,[18],13.4% (inactive)
same,Potency,[19],inactive
same,Potency,[16],inactive
same,activation,[9],0.284% (inactive)
same,Potency,[12],inactive
same,max response,[13],-16.4%
same,activity change % (negative = inhibition),[14],-2.48% (inactive)
same,Potency,[10],inactive
same,activation,[2],2.38% (inactive)
same,outcome,[15],inactive
